Screening data (PubChem)
Shown are actives, neighbours in structure and some others; about 4.1% of the full set was active somewhere.
hcDAF12 agonist: activators of H. contortus DAF-12 nuclear receptor; HEK293 hcDAF-12 lit1-tk-luc reporter, luminescence; 0% DMSO, 100% Δ7-dafachronic acid; activation, % at 6.8 µM; hit rate 1.4% among 370,000; AID 652067;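 active means activation above the mean of all tested compounds plus 3 SD, cut at about 5.5% in these data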;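 further: 100% = response to 3 µM Δ7-dafachronic acid high control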
hgDAF-12 ag: agonists of H. glycines DAF-12 nuclear receptor; HEK293 GAL4-hgDAF12 UAS-luciferase reporter, agonist luminescence; normalized to butyrate control; activation, % at 6.8 µM; hit rate 1.8% among 370,000; AID 687014;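 active means activation above a cutoff set at the mean of all screened compounds plus 3 SD, cut at about 10% in these data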;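 further: 0% = DMSO wells and 100% = sodium butyrate wells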
DAX1 inh-1: inhibitors of DAX1 repression of SF-1 activated StAR promoter | HEK293T StAR-luciferase reporter, SF-1/DAX-1 repression relief | inhibition, % at 6.8 µM | hit rate 1.1% among 370,000 | AID 652010;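 active means inhibition above the mean over all tested compounds plus 3 SD, cut at about 3.6% in these data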;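 further: 0% = DAX-1 cells with DMSO and 100% = cells lacking DAX-1 with DMSO; higher inhibition means more luminescence from relief of DAX-1 repression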
DAX1 inh-2: NR0B1 (DAX1) inhibition; P51843; HEK293 Gal4-DAX1 luciferase reporter, luminescence; inhibition, % at 6.75 µM; hit rate 0.99% among 340,000;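 active means inhibition above the mean over all tested compounds plus 3 SD, cut at about 4.2% in these data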;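 further: 0% = DAX1-transfected cells with DMSO and 100% = empty-vector control cells with DMSO; inhibition shows as a rise in luminescence from relieved DAX1 repression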
Target sequence (P51843 207-470 limits assumed): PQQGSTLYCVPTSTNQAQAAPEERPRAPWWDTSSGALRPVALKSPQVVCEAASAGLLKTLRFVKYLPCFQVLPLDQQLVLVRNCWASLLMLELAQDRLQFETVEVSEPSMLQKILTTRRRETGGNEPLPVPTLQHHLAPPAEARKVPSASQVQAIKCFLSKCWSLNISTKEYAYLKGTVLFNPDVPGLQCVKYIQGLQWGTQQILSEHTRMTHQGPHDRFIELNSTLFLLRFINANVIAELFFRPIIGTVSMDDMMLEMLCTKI
ssDAF-12 act: S. stercoralis DAF-12 activation, primary screen | activation, % at 6.8 µM | AID 652126 | hit rate 1% among 370,000 | HEK293 ssDAF-12/GRIP1 lit1-tk-luc reporter, luminescence; % of 3 µM dafachronic acid response;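 active means activation above the mean over all tested compounds plus 3 SD, cut at about 0.9% in these data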;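 further: 0% = DMSO-only wells and 100% = 3 µM delta7-dafachronic acid wells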
Starred values were filed as active, the others as inactive; x = not tested or not shown.

SMILES	hcDAF12 agonist	hgDAF-12 ag	DAX1 inh-1	DAX1 inh-2	ssDAF-12 act
O=C(CSCc1ccccc1Cl)Nc1ccc2c(c1)OCCO2	3	11*	3	5.8*	-1
Cc1csc(NC(=O)c2nc3nc(C)cc(C)n3n2)n1	4	9	2	3	0
Clc1ccc(-c2nnc(N3CCCC3)nn2)cc1	4	10	2	8.8*	0
O=C1C2C3C=CC(C3=C3CCCCC3)C2C(=O)N1c1ccccc1 (centres undefined)	-1	0	0	-1	-1
O=C(O)Cn1c2c(c3ccccc31)CSc1ccc(Cl)cc1-2	7.5*	1	0	1	1
COc1cc(C2NC(=O)CCC2[N+](=O)[O-])c(OC)cc1Br (centres undefined)	0	-3	1	0	0.9*
COc1ccc(-c2cc(C(=O)Nc3cccc(Cl)c3)no2)cc1	2	8	0	4.2*	-1
O=C1Nc2ccccc2S/C1=C/c1cccs1	4	7	0	2	1.3*
Cc1ccccc1Cn1c(C)c(C(=O)N(C)Cc2ccc(F)cc2)sc1=O	1	-1	-1	x	-2
COc1cc(NC(=O)c2cc3ccccc3o2)c(OC)cc1Br	1	6	1	0	0
Cc1ccc(O)c(NC(=O)c2cc(-c3ccccc3)on2)c1	3	3	1	4.9*	-1
CC(C)(C)c1ccc(OCCC(=O)Nc2ccc(N3CCOCC3)cc2N2CCOCC2)cc1	0	1	4.0*	-2	0
NNC(=O)c1nc2ccccc2s1	2	5	3	1	0
C/C(=N\NC(=O)C(O)c1ccccc1)c1ccc(Cl)cc1 (centres undefined)	-1	-1	1	2	1.4*
CN(C)CCNC(=O)c1sc2cccc(F)c2c1Cl	2	8	2	2	-1
Cc1cccc(C2N=C(N)Nc3nc4ccccc4n32)c1 (centres undefined)	1	0	0	4.8*	-1
Cc1cc(NC(=O)Cn2nnc(-c3ccccc3NC(=O)c3ccccc3F)n2)no1	-1	2	0	2	1.4*
Oc1ccc(-c2nnc(SCc3ccccc3)o2)cc1	5	11*	1	2	-1
O=C(COc1ccc(S(=O)(=O)N2CCOCC2)cc1)NCc1ccco1	-2	0	0	0	1.6*
CNS(=O)(=O)/C=C/c1ccccc1CCNC(=O)OC(C)(C)C	-2	2	-2	x	-1
COc1ccc(C2C=C(C)Nc3ncnn32)cc1 (centres undefined)	0	3	2	4.6*	-1
CCc1ccc(OCC(=O)N(C)C)c(Br)c1	-2	1	0	5.5*	-1
Fc1ccccc1-c1nc(-c2ccncc2)no1	4	10	1	4.8*	1.1*
COc1ccc(CCC(=O)N2c3ccccc3N=C(c3ccc(C(F)(F)F)cc3)C2C(=O)NC(C)C)cc1 (centres undefined)	2	3	1	x	0
COC(=O)C[C@@H]1CC[C@H]2[C@@H](COc3ccc(NC(=O)Nc4ccccc4Cl)cc3C(=O)N2C)O1	-2	1	1	x	-1
SMILES	hcDAF12 agonist	hgDAF-12 ag	DAX1 inh-1	DAX1 inh-2	ssDAF-12 act
Cc1ccc(C)c(NC(=O)CSc2nccn2Cc2ccco2)c1	3	5	-1	1	-1
COc1cc(OC)cc(C(=O)NC2CCN(CCCOc3ccccc3)CC2)c1	0	-2	1	-1	0
C=CCOc1ccc(C(=O)NC2CCCCC2)cc1	4	10*	1	1	-1
COc1cc(NC(=O)C2(C)CCN2C(=O)C(C)C)cc(OC)c1OC (centres undefined)	0	3	0	x	-1
Cc1cc(C)c(NC(=O)c2ccc3nccnc3c2)c(C)c1	-1	-1	-1	-1	-1
COc1cccc(N2C(=O)Nc3ccc(Br)cc3C2(O)C(=O)NCCCN(C)C)c1 (centres undefined)	-1	-2	0	4	-1
CC(C)(C)OC(=O)N[C@@H](Cc1ccccc1)C(=O)NCC1CCC(C(=O)N[C@@H](CC(=O)O)C(=O)O)CC1 (some centres undefined)	0	1	0	0	-1
COCC1CCN(C(=O)c2cc(COc3ccc4c(c3)CCCC4)on2)C1 (centres undefined)	-2	-1	-1	-1	-1
O=C(Nc1ccc2c(c1)CN(C(=O)Nc1ccc(F)cc1)CC2)c1ccccn1	-1	5	-3	-1	-1
O=C1CCc2cc(S(=O)(=O)Nc3ccccc3Cl)ccc2N1	-1	0	2	1	-1
CC(C)n1c(CCC(=O)O)ccc1-c1ccccc1	0	-1	0	4.3*	-2
CC1(c2ccccn2)Nc2ccccc2-c2nc3ccccc3n21 (centres undefined)	2	11*	1	4.4*	0
COC(=O)[C@]12C[C@H](CC(=O)NCc3ccccc3)C(=O)N(Cc3ccc(Cl)cc3Cl)C1=C[C@H](C(C)C)O[C@@H]2C1CC1	-3	5	0	x	-1
O=C(Nc1cccc(Cl)c1)OCCOc1ccccc1	1	4	0	6.0*	-1
Cc1ccc(NC(=O)c2cc(C)nc3ccccc23)cc1	-1	4	0	1	-1
CCOc1ccc(N(CC(=O)NCc2ccc(F)cc2)S(=O)(=O)c2c(C)noc2C)cc1	-2	-2	-1	1	-1
COC(=O)c1cc(-c2cnc(OC)nc2OC)c(=O)n2c1CCC2	2	-3	-1	x	-1
Cc1ccccc1C(=O)N(C)[C@H]1C[C@H]2c3[nH]c4c(-c5ccccc5)cccc4c3CCN2C[C@H]1[C@H](C)O	-4	-2	-2	x	-1
CC(C)C[C@@H](COCc1cccc(C(F)(F)F)c1)N1CCN(C(=O)c2ccc(C(F)(F)F)cc2)CCC1=O	-2	2	1	x	-1
O=C(NN1C(=O)c2ccccc2NC1c1ccccn1)c1ccc([N+](=O)[O-])cc1 (centres undefined)	-2	1	0	-2	1.0*
CCN1CCCC1CNC(=O)c1cc2c(-c3ccc(Cl)cc3)nn(C)c2s1 (centres undefined)	x	x	x	4.6*	x
COc1cccc(CN2CC(C(=O)N3CCCC3)CCC2=O)c1 (centres undefined)	2	0	0	2	-1
CCCN1/C(=C(\C#N)C2=NS(=O)(=O)c3ccccc32)N(C)c2ccccc21	-1	4	2	1	-1
Cc1ccc(S(=O)(=O)N2CCCN(C(=O)c3cc4ccccc4[nH]3)CC2)cc1	5.8*	4	0	1	0
COCCn1c(=NC(=O)c2ccc(S(=O)(=O)N3CCCc4ccccc43)cc2)sc2cc(S(C)(=O)=O)ccc21	0	2	0	4.7*	-1
O=C(CN1CCN(Cc2ccccc2Cl)C1=O)NCc1cccnc1	-1	1	-1	6.0*	-2
CC1CC(=S)Nc2ccccc2N1C(=O)Nc1ccccc1 (centres undefined)	0	-1	0	5.2*	-2
